Experimental findings from PMC5540273 (PLoS ONE, 2017) are described below.

Test systems include PIK3C2G; PIK3CA; PIK3CB; PIK3CD; PIK3CG; PIKFYVE; PIM1; PIM2; PIM3.
What all share (conditions): concentration: 1 μM, replicates: in singlicate; n = 1
Another assay relates to T1, PIK4CB.
T1 construct: gene PI4KB
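Further: KINOMEscan kinase panel screen.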

Turning to `COC(=O)Nc1nc2ccc(Oc3ccc(NC(=O)Nc4cc(C(F)(F)F)ccc4F)cc3)cc2n1C.Cl` [GW692089], the “%Inh” value is on record as 4% in the assay on PIK3C2G; 0% in the assay on PIK3CA; 0% with PIK3CB; 0% in the assay with PIK3CD; 0% with PIK3CG; 0% in the assay on PIK4CB. Besides, the “%Inh” value is reported as 6% with PIKFYVE, 0% with PIM1, 24% in the assay with PIM2 and 0% in the assay on PIM3.

Turning to `COc1cc2c(cc1OCCN1CCNCC1)ncc1c3ccc(C#N)cc3[nH]c21`, the “%Inh” value in the assay with PIK3C2G came to 0%; with PIK3CA, 8%; in the assay on PIK3CB, 0%; with PIK3CD, 3%; in the assay with PIK3CG, 31%; with PIK4CB it was 33%. Besides, the “%Inh” value was determined as 14% in the assay on PIKFYVE, 10% in the assay on PIM1, 92.2% with PIM2 and 52% in the assay on PIM3.

For `CCCCc1nn2ncccc2c1-c1ccnc(Nc2ccc(N3CCN(C)CC3)cc2)n1` [GW684941], the “%Inh” value in the assay with PIK3C2G was determined as 0%; with PIK3CA, 0%; in the assay with PIK3CB it was 0%; with PIK3CD, 41%; in the assay with PIK3CG, 0%; in the assay on PIK4CB it was 74%. The “%Inh” value with PIKFYVE stood at 51%; with PIM1, 0%; in the assay with PIM2 it was 0%; in the assay with PIM3, 0%.

On to `Cc1ccc(S(=O)(=O)Nc2ccc(Nc3nccc(Nc4cccc5[nH]ncc45)n3)cc2)cc1` [GSK581271], for which the “%Inh” value was found to be 0% in the assay on PIK3C2G; 0% in the assay with PIK3CA; 0% in the assay on PIK3CB; 0% in the assay on PIK3CD; 5% in the assay on PIK3CG; 77% in the assay on PIK4CB. Moreover, the “%Inh” value in the assay with PIKFYVE came out at 0%; in the assay on PIM1, 11%; with PIM2, 0%; in the assay with PIM3 it was 0%.

`Cc1cccc(Nc2nc(N[C@H]3CCNC3)ncc2C(N)=O)c1.Cl` [GSK2197149]: the “%Inh” value in the assay with PIK3C2G is 0%; with PIK3CA, 0%; in the assay with PIK3CB, 0%; in the assay on PIK3CD, 0%; with PIK3CG, 0%; with PIK4CB, 8%. Besides, the “%Inh” value in the assay with PIKFYVE was 0%; in the assay with PIM1 it was 28%; in the assay with PIM2 it was 68%; in the assay on PIM3, 76%.

In the case of `Cl.Cl.NCC(NC(=O)c1cc(-c2ccccc2)c(-c2ccnc3[nH]ccc23)s1)c1ccccc1` (stereo not shown) [GSK1321561], the “%Inh” value in the assay with PIK3C2G is 0%; in the assay on PIK3CA, 0%; with PIK3CB, 0%; with PIK3CD, 0%; in the assay with PIK3CG, 4%; with PIK4CB it was 0%. Further, the “%Inh” value in the assay with PIKFYVE, in the assay on PIM1, in the assay with PIM2 and with PIM3 was 0% in each case.

For `Cl.NC(=O)c1cccc(Nc2nccc(Nc3ccc(Oc4c(Cl)cccc4Cl)c(Cl)c3)n2)c1` [GW659009], the “%Inh” value came to 0% with PIK3C2G; 0% with PIK3CA; 0% in the assay with PIK3CB; 4% with PIK3CD; 0% with PIK3CG; 0% in the assay on PIK4CB. Moreover, the “%Inh” value in the assay on PIKFYVE was determined as 0%; in the assay on PIM1, 13%; in the assay with PIM2, 0%; in the assay on PIM3, 4%.

With `Cc1cccc(NC(=O)Nc2ccc(Oc3ncnc4ccn(C)c34)cc2)c1`, the “%Inh” value with PIK3C2G, in the assay with PIK3CA, in the assay with PIK3CB, in the assay on PIK3CD, in the assay with PIK3CG and in the assay on PIK4CB was 0% throughout. For the same compound, the “%Inh” value is reported as 40% in the assay on PIKFYVE, 0% in the assay on PIM1, 0% in the assay on PIM2 and 0% in the assay on PIM3.

Consider `COc1cc(Nc2ncc3c(C)nc(-c4cc5ccccc5[nH]4)n3n2)cc(OC)c1OC` [GW869516], for which the “%Inh” value was found to be 0% in the assay with PIK3C2G; 0% in the assay with PIK3CA; 0% with PIK3CB; 0% in the assay on PIK3CD; 30% in the assay on PIK3CG; 0% with PIK4CB. Further, the “%Inh” value was found to be 0% in the assay on PIKFYVE, 4% with PIM1, 0% in the assay on PIM2 and 0% in the assay on PIM3.

Turning to `CNC(=O)c1ccccc1Nc1nc(Nc2ccc(N3CCOCC3)cc2)ncc1Cl.Cl` [GSK1576028], the “%Inh” value with PIK3C2G came to 0%; in the assay with PIK3CA it was 15%; with PIK3CB, 50%; in the assay on PIK3CD, 29%; in the assay with PIK3CG it was 31%; with PIK4CB it was 56%. The “%Inh” value in the assay with PIKFYVE worked out at 53%; with PIM1, 45%; in the assay with PIM2, 0%; with PIM3, 55%.

As for `COc1cccc(C2=C(Nc3ccc(Cl)c(C(=O)O)c3)C(=O)NC2=O)c1` [SB-390769], the “%Inh” value with PIK3C2G is 100%; in the assay on PIK3CA it was 10%; in the assay with PIK3CB, 93.3%; with PIK3CD, 0%; with PIK3CG, 0%; in the assay with PIK4CB, 0%. Also, the “%Inh” value stood at 21% with PIKFYVE, 0% in the assay with PIM1, 0% in the assay on PIM2 and 0% in the assay on PIM3.

`CC(C)(C)c1ccc2nccc(Nc3cccc(O)c3)c2c1` [GW856795]: the “%Inh” value is 25% in the assay with PIK3C2G; 0% with PIK3CA; 0% in the assay with PIK3CB; 3% in the assay on PIK3CD; 33% in the assay with PIK3CG; 0% in the assay with PIK4CB. Besides, the “%Inh” value in the assay with PIKFYVE is listed as 42%; in the assay with PIM1, 7%; in the assay on PIM2 it was 0%; in the assay on PIM3 it was 0%.

For `COc1cc(Nc2nccc(-c3c(-c4cccc(NC(=O)c5c(F)cccc5F)c4)nn4ccccc34)n2)cc(OC)c1OC` [GSK323521], the “%Inh” value was 9% in the assay on PIK3C2G; 4% with PIK3CA; 16% in the assay with PIK3CB; 0% with PIK3CD; 9% with PIK3CG; 11% in the assay with PIK4CB. Also, the “%Inh” value amounted to 0% in the assay on PIKFYVE, 17% in the assay with PIM1, 0% with PIM2 and 5% with PIM3.

As for `O=C(Nc1cccc(Oc2ccc3nc(NC(=O)C4CC4)cn3n2)c1)c1ccccc1C(F)(F)F`, the “%Inh” value in the assay on PIK3C2G, in the assay on PIK3CA, in the assay with PIK3CB, in the assay with PIK3CD, in the assay on PIK3CG and in the assay on PIK4CB was 0% each time. For the same compound, the “%Inh” value in the assay with PIKFYVE, in the assay with PIM1, in the assay on PIM2 and in the assay with PIM3 was 0% throughout.

Regarding `C[C@@H]1CC[C@@H](C(=O)Nc2ccccc2)CN1c1cc(-c2ccc3c(N)n[nH]c3c2)nc(N)n1` [GSK2286062], the “%Inh” value is on record as 0% in the assay with PIK3C2G; 0% in the assay with PIK3CA; 0% in the assay on PIK3CB; 0% in the assay with PIK3CD; 2% in the assay with PIK3CG; 0% in the assay on PIK4CB. Further, the “%Inh” value in the assay with PIKFYVE is given as 0%; in the assay on PIM1 it was 31%; with PIM2 it was 0%; in the assay with PIM3, 4%.

`c1ccc(-c2cnc3nccnn23)cc1` [AH20685]: the “%Inh” value in the assay on PIK3C2G, in the assay on PIK3CA, in the assay with PIK3CB, in the assay with PIK3CD, in the assay with PIK3CG and in the assay on PIK4CB was 0% each time. Further, the “%Inh” value came to 0% in the assay with PIKFYVE, 0% in the assay on PIM1, 0% in the assay on PIM2 and 9% in the assay with PIM3.
